The full data set covers some 8,800 targets. This sample favours those with a hit. About 0.5% of all pairs of compound and target were hits. Values without a mark were called inactive.
Key:
Assay in all cases: log2 fold change, soluble protein after heating vs DMSO (PISA); higher = thermal stabilisation; K562 lysate, 10 uM; active = over 0.2 and 3.5 SD of the protein, either way, in both replicates (recomputed)
[1] = compound: NCC(=O)Nc1ccc(-n2nc(C(F)(F)F)cc2-c2ccc3c(ccc4ccccc43)c2)cc1
In short: (§1)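 Values give the log-two fold change in thermal stability against solvent controls, from duplicates. Crude K562 extract at 1 mg/mL protein, made by dounce homogenisation in PBS pH 7.4 with 1 mM MgCl2, was treated with 10 μM compound for 30 min. After 3 min heating across 48°C-58°C, aliquots were pooled, adjusted to 0.5% NP-40 at 4°C and centrifuged at 21,000xg for 90 min. The supernatant was measured by TMTpro 16plex LC-MS/MS with channel sums equalised.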

vorinostat = compound: O=C(CCCCCCC(=O)Nc1ccccc1)NO [vorinostat]
In short: as §1

silmitasertib = compound: O=C(O)c1ccc2c(c1)nc(Nc1cccc(Cl)c1)c1ccncc12 [silmitasertib]
In short: as §1

[2] = compound: O=C1NC(=O)C(c2cnc3ccccn23)=C1c1cn2c3c(cc(F)cc13)CN(C(=O)N1CCCCC1)CC2
In short: as §1

entospletinib = compound: c1cn2cc(-c3ccc4cn[nH]c4c3)nc(Nc3ccc(N4CCOCC4)cc3)c2n1 [entospletinib]
In short: as §1

UniProt P47900, sequence (P47900 whole entry, looked up): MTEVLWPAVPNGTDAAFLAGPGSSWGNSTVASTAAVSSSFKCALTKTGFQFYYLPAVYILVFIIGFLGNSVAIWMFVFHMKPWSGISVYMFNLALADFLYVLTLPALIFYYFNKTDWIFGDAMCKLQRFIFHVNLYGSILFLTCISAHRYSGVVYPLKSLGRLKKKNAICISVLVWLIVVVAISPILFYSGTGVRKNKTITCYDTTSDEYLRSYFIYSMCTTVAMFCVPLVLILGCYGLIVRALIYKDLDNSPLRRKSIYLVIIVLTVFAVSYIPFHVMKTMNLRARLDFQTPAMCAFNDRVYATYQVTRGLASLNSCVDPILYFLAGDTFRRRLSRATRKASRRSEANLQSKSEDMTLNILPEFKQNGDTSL
UniProt Q8N1F7, sequence (Q8N1F7 whole entry, looked up): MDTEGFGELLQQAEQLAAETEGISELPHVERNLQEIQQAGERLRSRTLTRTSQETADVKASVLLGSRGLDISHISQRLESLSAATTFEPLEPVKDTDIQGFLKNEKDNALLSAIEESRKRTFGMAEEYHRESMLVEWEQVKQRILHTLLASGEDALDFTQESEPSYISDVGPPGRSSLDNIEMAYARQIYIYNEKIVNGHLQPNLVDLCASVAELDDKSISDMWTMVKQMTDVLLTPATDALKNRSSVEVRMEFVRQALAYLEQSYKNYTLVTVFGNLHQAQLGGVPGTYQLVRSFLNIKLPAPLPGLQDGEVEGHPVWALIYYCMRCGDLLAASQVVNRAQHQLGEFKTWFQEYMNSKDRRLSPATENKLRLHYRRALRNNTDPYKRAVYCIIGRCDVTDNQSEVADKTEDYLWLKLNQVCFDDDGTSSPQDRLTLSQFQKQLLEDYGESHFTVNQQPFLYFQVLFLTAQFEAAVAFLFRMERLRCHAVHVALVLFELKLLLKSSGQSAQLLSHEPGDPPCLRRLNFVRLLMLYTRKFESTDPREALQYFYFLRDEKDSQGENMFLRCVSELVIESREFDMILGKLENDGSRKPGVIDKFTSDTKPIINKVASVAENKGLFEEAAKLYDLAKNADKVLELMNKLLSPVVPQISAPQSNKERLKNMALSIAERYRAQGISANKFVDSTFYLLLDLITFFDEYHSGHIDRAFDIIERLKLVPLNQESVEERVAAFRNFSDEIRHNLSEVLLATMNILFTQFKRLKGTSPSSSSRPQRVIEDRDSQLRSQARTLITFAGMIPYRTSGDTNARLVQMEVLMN
UniProt Q15746, sequence (Q15746 whole entry, looked up): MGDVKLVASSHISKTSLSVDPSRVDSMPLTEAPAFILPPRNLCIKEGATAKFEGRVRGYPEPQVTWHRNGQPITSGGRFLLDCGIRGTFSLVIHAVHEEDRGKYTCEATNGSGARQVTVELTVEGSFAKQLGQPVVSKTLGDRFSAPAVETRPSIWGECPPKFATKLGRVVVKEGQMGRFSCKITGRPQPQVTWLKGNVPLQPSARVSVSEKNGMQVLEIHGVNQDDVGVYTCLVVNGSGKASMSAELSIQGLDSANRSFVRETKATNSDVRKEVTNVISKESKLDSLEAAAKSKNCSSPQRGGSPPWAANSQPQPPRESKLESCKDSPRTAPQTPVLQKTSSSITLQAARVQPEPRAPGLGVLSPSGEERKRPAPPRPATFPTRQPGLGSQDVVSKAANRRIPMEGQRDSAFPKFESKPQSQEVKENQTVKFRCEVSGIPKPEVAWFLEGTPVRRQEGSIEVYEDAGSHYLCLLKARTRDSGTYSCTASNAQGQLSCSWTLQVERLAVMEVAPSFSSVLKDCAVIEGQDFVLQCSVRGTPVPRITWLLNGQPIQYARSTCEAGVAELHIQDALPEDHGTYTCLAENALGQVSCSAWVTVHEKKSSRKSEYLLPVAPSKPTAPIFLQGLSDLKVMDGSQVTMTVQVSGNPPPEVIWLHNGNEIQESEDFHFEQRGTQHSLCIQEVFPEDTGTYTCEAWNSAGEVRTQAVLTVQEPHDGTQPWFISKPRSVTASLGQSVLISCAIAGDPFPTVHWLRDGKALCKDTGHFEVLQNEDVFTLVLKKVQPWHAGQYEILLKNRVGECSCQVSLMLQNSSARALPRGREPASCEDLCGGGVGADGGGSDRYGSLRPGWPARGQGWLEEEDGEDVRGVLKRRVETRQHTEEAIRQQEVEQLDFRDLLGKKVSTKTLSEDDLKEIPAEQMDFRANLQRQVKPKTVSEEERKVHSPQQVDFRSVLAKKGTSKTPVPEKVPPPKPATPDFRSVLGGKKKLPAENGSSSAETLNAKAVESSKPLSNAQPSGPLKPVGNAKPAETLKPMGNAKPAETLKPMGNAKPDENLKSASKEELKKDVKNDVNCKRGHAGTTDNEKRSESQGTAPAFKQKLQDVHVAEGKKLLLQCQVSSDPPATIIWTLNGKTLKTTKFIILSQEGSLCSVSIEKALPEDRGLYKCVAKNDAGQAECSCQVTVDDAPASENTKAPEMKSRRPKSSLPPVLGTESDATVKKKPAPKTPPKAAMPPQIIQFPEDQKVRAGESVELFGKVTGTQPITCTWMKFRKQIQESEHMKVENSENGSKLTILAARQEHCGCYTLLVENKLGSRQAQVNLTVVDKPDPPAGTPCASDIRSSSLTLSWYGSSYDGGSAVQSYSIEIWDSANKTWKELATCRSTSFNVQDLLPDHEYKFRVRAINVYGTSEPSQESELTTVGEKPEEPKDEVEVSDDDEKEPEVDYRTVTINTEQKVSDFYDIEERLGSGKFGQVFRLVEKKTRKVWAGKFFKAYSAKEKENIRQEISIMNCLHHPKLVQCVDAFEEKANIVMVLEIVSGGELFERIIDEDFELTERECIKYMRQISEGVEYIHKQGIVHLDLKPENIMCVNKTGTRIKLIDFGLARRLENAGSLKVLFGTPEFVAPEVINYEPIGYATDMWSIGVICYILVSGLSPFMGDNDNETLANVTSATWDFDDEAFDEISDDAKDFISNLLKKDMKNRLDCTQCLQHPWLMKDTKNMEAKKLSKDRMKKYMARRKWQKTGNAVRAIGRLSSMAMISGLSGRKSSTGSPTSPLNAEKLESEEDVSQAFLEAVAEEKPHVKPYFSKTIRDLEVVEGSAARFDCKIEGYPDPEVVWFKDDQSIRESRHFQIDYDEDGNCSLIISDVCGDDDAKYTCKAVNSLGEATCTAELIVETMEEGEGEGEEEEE
UniProt Q13416, sequence (Q13416 whole entry, looked up): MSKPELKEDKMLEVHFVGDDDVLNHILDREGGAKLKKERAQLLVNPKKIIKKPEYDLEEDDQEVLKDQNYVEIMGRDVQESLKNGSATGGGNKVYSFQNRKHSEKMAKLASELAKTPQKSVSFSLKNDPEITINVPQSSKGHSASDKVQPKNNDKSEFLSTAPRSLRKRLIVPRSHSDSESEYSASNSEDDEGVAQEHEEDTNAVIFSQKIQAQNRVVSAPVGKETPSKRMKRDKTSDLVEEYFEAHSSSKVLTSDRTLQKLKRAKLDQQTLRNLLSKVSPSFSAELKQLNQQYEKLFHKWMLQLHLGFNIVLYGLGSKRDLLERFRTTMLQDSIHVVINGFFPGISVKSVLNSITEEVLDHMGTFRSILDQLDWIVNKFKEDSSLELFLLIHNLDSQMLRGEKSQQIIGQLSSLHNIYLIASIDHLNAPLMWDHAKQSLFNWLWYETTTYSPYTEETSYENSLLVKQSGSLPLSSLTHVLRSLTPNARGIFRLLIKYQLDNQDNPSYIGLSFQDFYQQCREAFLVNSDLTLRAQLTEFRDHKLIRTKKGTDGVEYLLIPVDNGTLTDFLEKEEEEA
UniProt P00480, sequence (P00480 whole entry, looked up): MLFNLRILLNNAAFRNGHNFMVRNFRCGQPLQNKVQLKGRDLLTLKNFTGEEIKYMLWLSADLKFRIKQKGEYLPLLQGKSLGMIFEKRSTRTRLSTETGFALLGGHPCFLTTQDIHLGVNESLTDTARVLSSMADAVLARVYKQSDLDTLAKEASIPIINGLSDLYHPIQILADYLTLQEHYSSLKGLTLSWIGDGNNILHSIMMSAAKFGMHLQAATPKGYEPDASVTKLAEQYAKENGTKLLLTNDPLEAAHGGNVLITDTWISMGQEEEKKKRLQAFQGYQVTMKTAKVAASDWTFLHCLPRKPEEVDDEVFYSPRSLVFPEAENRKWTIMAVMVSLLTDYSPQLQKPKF
UniProt Q15233, sequence (Q15233 whole entry, looked up): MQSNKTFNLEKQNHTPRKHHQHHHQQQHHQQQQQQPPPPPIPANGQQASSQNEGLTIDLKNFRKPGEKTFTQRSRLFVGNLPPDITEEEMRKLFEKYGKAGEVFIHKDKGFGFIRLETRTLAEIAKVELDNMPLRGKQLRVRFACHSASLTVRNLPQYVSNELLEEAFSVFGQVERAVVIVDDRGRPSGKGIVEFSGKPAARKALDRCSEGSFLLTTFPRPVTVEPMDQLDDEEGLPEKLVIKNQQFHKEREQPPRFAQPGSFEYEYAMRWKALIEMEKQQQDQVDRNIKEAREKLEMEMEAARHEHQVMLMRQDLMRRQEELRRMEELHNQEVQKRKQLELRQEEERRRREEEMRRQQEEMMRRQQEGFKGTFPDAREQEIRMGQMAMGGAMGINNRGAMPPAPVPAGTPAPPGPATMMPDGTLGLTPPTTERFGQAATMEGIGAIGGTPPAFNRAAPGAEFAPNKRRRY
UniProt P24468, sequence (P24468 whole entry, looked up): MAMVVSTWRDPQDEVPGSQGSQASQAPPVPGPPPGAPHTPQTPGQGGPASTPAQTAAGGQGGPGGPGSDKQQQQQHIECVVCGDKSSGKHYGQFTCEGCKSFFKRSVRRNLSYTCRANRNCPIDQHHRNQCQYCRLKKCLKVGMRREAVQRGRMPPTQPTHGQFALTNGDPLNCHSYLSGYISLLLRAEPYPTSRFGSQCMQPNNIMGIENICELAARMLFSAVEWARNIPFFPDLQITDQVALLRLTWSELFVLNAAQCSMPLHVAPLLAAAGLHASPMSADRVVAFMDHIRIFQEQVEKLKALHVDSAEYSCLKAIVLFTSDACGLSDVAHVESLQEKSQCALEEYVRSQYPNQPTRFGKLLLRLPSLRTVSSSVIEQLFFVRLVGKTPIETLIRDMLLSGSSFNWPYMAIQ
UniProt O60829, sequence (O60829 whole entry, looked up): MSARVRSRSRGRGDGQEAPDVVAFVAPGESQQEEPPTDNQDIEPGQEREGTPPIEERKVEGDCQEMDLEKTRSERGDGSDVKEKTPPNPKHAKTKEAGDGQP

Target	log2 fold change [1]	log2 fold change (vorinostat)	log2 fold change (silmitasertib)	log2 fold change [2]	log2 fold change (entospletinib)
MRPL53 (UniProt Q96EL3)	-0.052	-0.119	0.042	-0.024	0.033
PARD3 (UniProt Q8TEW0)	-0.071	-0.314	-0.118	-0.081	-0.003
OGFR (UniProt Q9NZT2)	-0.036	-0.285 (active)	0.02	-0.018	-0.061
NDC1 (UniProt Q9BTX1)	0.013	-0.134	-0.016	-0.012	-0.016
MYD88 isoform 6 (UniProt Q99836)	-0.005	-0.366 (active)	0.023	-0.05	0.033
ORC3 isoform 2 (UniProt Q9UBD5)	-0.012	-0.409 (active)	0.023	0.052	0.013
OSBPL6 isoform 5 (UniProt Q9BZF3)	-0.082	-0.195	0.25	-0.026	0.113
PAXBP1 (UniProt Q9Y5B6)	0.02	-0.146	-0.019	-0.02	-0.043
ORC2 (UniProt Q13416)	0	-0.285 (active)	0.007	0.049	0.021
NUP93 (UniProt Q8N1F7)	-0.011	-0.242 (active)	0.067	0.015	0.022
NOSIP (UniProt Q9Y314)	-0.015	-0.809 (active)	-0.047	0.002	0.013
MTFP1 (UniProt Q9UDX5)	-0.04	0.102	-0.007	0.02	-0.009
NR2F2 (UniProt P24468)		-0.389 (active)	0.176	0.017	
PANK2 (UniProt Q9BZ23)	0			-0.012	-0.023
NSA2 (UniProt O95478)	0.035	-0.073	-0.042		0.208
P2RY1 (UniProt P47900)		0.04	0.13		-0.064
MTA1 (UniProt Q13330)	-0.005	-0.212 (active)	-0.037	0.016	-0.036
PARD3B (UniProt Q8TEW8)		-0.585 (active)	-0.209		
NOCT (UniProt Q9UK39)		-0.886 (active)	0.004	-0.036	-0.301
ORC1 (UniProt Q13415)					-0.047
NIPSNAP3A (UniProt Q9UFN0)	0.03	0.136	-0.061	0.017	-0.021
NONO (UniProt Q15233)	0.013	-0.355 (active)	0.027	-0.007	0

Target	log2 fold change [1]	log2 fold change (vorinostat)	log2 fold change (silmitasertib)	log2 fold change [2]	log2 fold change (entospletinib)
MYH6 (UniProt P13533)		0.209	-0.053	0.188	0.102
NPLOC4 (UniProt I3L3I1)				0.253	-0.146
PAGE4 (UniProt O60829)		-0.425 (active)	0.06	-0.074	-0.054
NELFA (UniProt Q9H3P2)	-0.057	-0.309 (active)	-0.004	0.008	-0.027
OSBPL1A (UniProt Q9BXW6)		0.128	-0.19	-0.14	
NUDT4 isoform 2 (UniProt Q9NZJ9)	0.057	-0.336 (active)	-0.034	0.018	-0.023
NDUFAF5 (UniProt Q5TEU4)	-0.023	0.065	0.002	-0.006	-0.046
NUB1 isoform 2 (UniProt Q9Y5A7)				-0.068	
NR3C1 isoform 3 (UniProt P04150)	-0.124		0.05	0.046	-0.064
NAA16 (UniProt Q6N069)	0.43				-0.018
OSBP (UniProt P22059)	0.041	0.108	-0.121	-0.015	-0.1
NAA35 (UniProt Q5VZE5)	-0.04	-0.308 (active)	0.017	0.004	0.028
NCAPD3 (UniProt P42695)	-0.005	-0.562 (active)	0.034	-0.022	-0.007
MYLK (UniProt Q15746)	-0.312			-0.294	-0.096
NEXN (UniProt Q0ZGT2)	0.144	-0.335	-0.038		0.042
NRIP1 (UniProt P48552)		0.274	0	0.06	
NFATC4 isoform 2 (UniProt Q14934)	0.207			0.076	0.019
NUDT5 (UniProt C9JYY9)		-0.041	0.129		0.01
OPA1 isoform 2 (UniProt O60313)	0.002	0.014	0.027	0.009	-0.004
OTC (UniProt P00480)	0.097	0.087	-0.029	-0.157	-0.028
NFAT5 isoform 4 (UniProt O94916)				-0.062	
